This excerpt belongs to a sample that is enriched for hits.
Shiga toxin inh – A qHTS for Small Molecule Inhibitors of Shiga Toxin; Vero cells, Shiga toxin protein synthesis inhibition reporter; inhibition, % at 38.7 µM; 290,000 tested, 9.2% active; in the data active = inhibition mostly above about 28%, no sharp cut-off; inactive = mostly below about 43%; note: 0% is about no effect
SARS PLP yeast – qHTS of Yeast-based Assay for SARS-CoV PLP | Potency, µM (titrated, usually from 32.9 µM), for inactives: top-dose activity, positive = growth rescue, most hits filed as activators | 330,000 tested, 0.19% active | AID 485353, 2010 | S. cerevisiae expressing SARS-CoV PLpro, growth rescue; calls by dose curve; note: potency is the fitted concentration of half-maximal effect; 0% is about no effect; nearly all actives have a fitted effect of over 55% in size
AMA1 RON2 block – qHTS for Inhibitors of AMA1-RON; Towards Development of Antimalarial Drug Lead: Primary Screen | Plasmodium falciparum AMA1 (3D7) - RON2 peptide interaction | AlphaScreen AMA1-biotinylated RON2 peptide binding | Potency, µM (doses to about 58.2 µM), for inactives: at the top dose activity change, negative = inhibition, usual class: inhibitors | 360,000 tested, 0.2% active;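 note: potency is the fitted concentration of half-maximal effect; 0% = vehicle wells and -100% = peptide control; nearly all actives have a fitted effect of over 45% in size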
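AMA1 (3D7) with his tag at 25 nM final met compounds first, then biotinylated RON2 peptide at 25 nM; detection used donor plus acceptor beads, 10 µg/mL apiece, read by AlphaScreen after 30 min at room temperature.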
AmpC inh no detg – qHTS Inhibitors of AmpC Beta-Lactamase (assay without detergent). 330,000 tested, 0.52% active. P00811. Potency, µM (series often up to 57.1 µM), for the others: at the top dose activity change, negative = inhibition, most hits filed as inhibitors. AmpC nitrocefin hydrolysis, absorbance 480 nm, 0.0001% Triton;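 note: potency is the fitted concentration of half-maximal effect; plate controls were no compound for no effect and no enzyme for full effect; nearly all actives have a fitted effect of over 20% in size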
Target sequence (P00811 whole entry, looked up): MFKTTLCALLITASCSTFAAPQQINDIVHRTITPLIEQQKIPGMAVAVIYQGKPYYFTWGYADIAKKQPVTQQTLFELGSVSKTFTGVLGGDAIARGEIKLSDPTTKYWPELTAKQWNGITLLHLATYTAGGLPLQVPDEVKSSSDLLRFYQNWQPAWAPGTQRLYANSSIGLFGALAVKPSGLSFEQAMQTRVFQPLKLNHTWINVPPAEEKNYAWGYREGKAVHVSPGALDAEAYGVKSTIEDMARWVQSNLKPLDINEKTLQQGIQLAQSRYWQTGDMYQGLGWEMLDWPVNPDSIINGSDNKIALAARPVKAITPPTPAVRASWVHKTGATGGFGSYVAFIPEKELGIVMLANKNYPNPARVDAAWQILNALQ
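AmpC (5.3 nM in the dispensed reagent) in 20 mM phosphate pH 7.0 with 0.01% (detergent screen) or 0.0001% Triton X-100 was preincubated with compounds for 15 min at room temperature. Nitrocefin was then added from an 800 uM solution, and hydrolysis was followed at 480 nm.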
AmpC detergent – qHTS Inhibitors of AmpC Beta-Lactamase (assay with detergent) | Potency, µM (titrated, usually from 114 µM), for inactives: top-dose activity change, negative = inhibition, most hits filed as inhibitors | 370,000 tested, 0.041% active | AID 485294, 2010 | P00811 | AmpC hydrolysis of nitrocefin, absorbance 480 nm, 0.01% Triton;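 note: potency is the fitted concentration of half-maximal effect; 0% = no-compound wells and -100% = no-enzyme wells; nearly all actives have a fitted effect of over 25% in size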
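AmpC (5.3 nM in the dispensed reagent) in 20 mM phosphate pH 7.0 with 0.01% (detergent screen) or 0.0001% Triton X-100 was preincubated with compounds for 15 min at room temperature. Nitrocefin was then added from an 800 uM solution, and hydrolysis was followed at 480 nm.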
CHX counter – Cycloheximide Counterscreen for Small Molecule Inhibitors of Shiga Toxin; max response, %; 300,000 tested, 12% active; cell reporter, cycloheximide protein synthesis inhibition counterscreen; in the data active = max response mostly above about 13%, no sharp cut-off; inactive = mostly below about 14%; note: read at 38.3 µM for the half of the compounds with a filed dose; 0% is about no effect
The depositor's hits bear a star; ? = inconclusive; . = no result given; + = active, no number; [ ] = dose if it differs, or a comment. Unless noted, calls come from the whole dose curve; as a rule, active = well fitted curve in the direction sought with a large enough effect; inconclusive = small, poorly fitted or top-dose-only effect, or another doubt; inactive = no such curve, though single readings can be large; an effect the other way counts as inactive or inconclusive.

SMILES | Shiga toxin inh | SARS PLP yeast | AMA1 RON2 block | AmpC inh no detg | AmpC detergent | CHX counter
CCN(CC)CCCN1C(=O)C(=O)/C(=C(/O)c2ccc(Cl)cc2)C1c1ccccn1 (centres undefined) | -1 | 0% | 14% | -12% | -5% | 10
O=S1(=O)CCOC[C@H](CC2CCCCC2)N1Cc1cccc(F)c1 | -8 | -8% | -6% | 90% | -18% | 3
COc1cc(/C=N/NC(=O)c2ccc3c(c2)OCO3)ccc1O | 81* | 1% | 61% | -21% | 2% | 63*
O=C(O)c1cccc(NN=C2c3ccccc3-c3ccccc32)c1 | 84* | -31% | -4% | -29% | 1% | 42*
O=C(CCCSc1nc(-c2ccco2)cc(C(F)(F)F)n1)Nc1ccc2c(c1)OCO2 | 19 | . | -6% | . | 15% | 23
O=C(Nc1ccccc1C(F)(F)F)c1cc(-c2cccc(O)c2)on1 | 27 | -6% | 25% | 1% | 3% | 20*
O=C(N/N=C/c1ccc2c(c1)OCO2)c1ccc(Br)o1 | 139* | 2% | -15% | -22% | 3% | 81*
CCN1C(=O)CC(N2CCN(c3ccc(C(=O)c4ccccc4)cc3)CC2)C1=O (centres undefined) | 106* | . | -5% | . | -1% | 64*
CC(C)(C)c1ccc(OCCn2ccccc2=O)cc1 | 93* | -2% | -17% | 31% | -7% | 37*
COc1ccc(NC(=O)Nc2cccs2)cn1 | 18 | 1% | 8% | -37% | -4% | 9.5*
O=C(NCCc1ccccn1)c1ccc(OC(F)F)cc1 | 75* | -4% | -4% | -20% | -20% | 25*
O=C(Nc1nccs1)c1cnccn1 | 24 | -2% | 90% | -9% | ? | 2
CNC(=S)N/N=C(\C)c1ccc2c(c1)OCO2 | 26 | 22% | 66% | -23% | -3% | 5
Cc1cccc(NC(=S)N(CCN(C)C)Cc2cccs2)c1 | -6 | 2% | -14% | -12% | 1% | 12
CCCOc1ccc(Cn2cnc3ccccc32)cc1 | 2 | -4% | -6% | -10% | -12% | 14*
CNc1ccc(Br)cc(C(=O)/C=C/c2ccc(OC)cc2)c1=O | + | 20% | -17% | -25% | ? | 21*
CCOC(=O)N1CCN(C/C(Cl)=C/c2ccccc2)CC1 | 20* | -7% | -6% | 43% | ? | 14*
COC(=O)C1=C(C)NC(=S)N(C(C)=O)C1c1ccccc1 (centres undefined) | -1 | -7% | -2% | -27% | -3% | -1
COc1cccc(-c2nnc(-c3ccc(C(F)(F)F)cc3)o2)c1OC | 26 | -5% | 3% | 36% | ? | 21*
CN(CC(=O)Nc1ccc(Cl)c(C(F)(F)F)c1)C(=O)/C=C/c1ccco1 | 37* | -19% | -13% | -13% | -9% | 14
FC(F)(F)c1cc(Cl)c2nc(-c3ccccc3)c(Cc3ccsc3)n2c1 | . | . | 0% | . | . | .
COC(=O)c1ccc2c(c1)NC(=O)C(N1CCCCC1)S2 (centres undefined) | -13 | 3% | 37% | -55% | ? | -4
CCC(CC)c1nnc(NC(=O)CCc2ccc(OC)cc2)s1 | . | -3% | -6% | 3% | ? | -2
CCCC1CCC(c2nc(-c3cccnc3)no2)CC1 (centres undefined) | 45 | 5% | 25% | -4% | 4% | 62*
O=C(CN1C(=O)NC2(CCCC2)C1=O)Nc1nc2ccccc2s1 | . | . | -12% | -1% | 3% | .
SMILES | Shiga toxin inh | SARS PLP yeast | AMA1 RON2 block | AmpC inh no detg | AmpC detergent | CHX counter
CC(=O)NC1=NN(C(C)=O)C(c2ccc(C)cc2)S1 (centres undefined) | -3 | 1% | ? | -3% | 6% | 3
Cc1sc2nc(SCC(=O)Nc3ccc(Cl)c(C(=O)O)c3)[nH]c(=O)c2c1C | . | . | 20% | . | . | .
CC(=O)CC1=NC(C)(C)Cc2ccccc21 | -13 | 0% | -3% | 11% | 6% | 7
CC(Sc1ccccc1)C(=O)Nc1ccccc1C(=O)N1CCOCC1 (centres undefined) | -3 | 0% | -4% | 0.28µM* | 5% | 4
O=[N+]([O-])c1cccc(-c2nc(-c3ccncc3)no2)c1 | 12 | -5% | 8% | -9% | -6% | 6
CC(C)c1onc(C(=O)N(C)C2CCCCC2)c1[N+](=O)[O-] | 23 | -6% | 8% | -6% | ? | 26*
Cc1cc(NC(NC(=O)c2ccco2)(C(F)(F)F)C(F)(F)F)no1 | -1 | -2% | -3% | -13% | -10% | 13
Oc1ccc(C=Nc2ccccc2-c2nc3ccccc3[nH]2)cc1 | 92* | -51% | 6% | ? | -7% | 70*
Cc1ccc(NC(=O)CCC(=O)c2cccs2)nc1 | . | 0% | -2% | ? | ? | .
NC(=O)c1ccc(N=Nc2c(O)c3ccccc3[nH]c2=O)cc1 | 4 | 22% | . | -10% | ? | 1
COc1ccc(/C(C)=N/N2CCCCC2)c(O)c1 | 29 | 1% | -3% | -7% | 6% | 12*
O=C(O)c1ccc(COc2ccc3ccccc3c2)o1 | 94* | -2% | -7% | -22% | 0% | 42*
Cc1ccc(/C=N/OC(=O)c2nn(C)cc2Cl)cc1 | 89* | -6% | -1% | -3% | ? | 55*
CCC1Oc2ccccc2N(CC(=O)Nc2ccccc2OC)C1=O (centres undefined) | 41 | 2% | -3% | -10% | -17% | 3
CC(=O)c1ccc(Oc2cnccn2)cc1 | -17 | 2% | -4% | -2% | -5% | 4
Nc1nnc(SCC(=O)Nc2ccc(Cl)cc2)s1 | . | . | . | . | 7% | .
Cc1ccc(C(=O)Nc2ccccc2C(=O)N2CCN(c3ccccc3)CC2)cc1 | -7 | 2% | 0% | -5% | 3% | -3
O=C(CN(C1CCCCC1)S(=O)(=O)c1ccc(F)cc1)Nc1ccc2c(c1)OCO2 | 20 | -16% | -22% | -27% | -8% | -2
Cc1ccc(CN2CCN(Cc3nc4ccccc4nc3C)CC2CCO)cc1 (centres undefined) | -22 | 1% | -2% | 80% | -2% | -5
Cc1nc(NN)c2c3c(sc2n1)COC(C)(C)C3 | -11 | 1% | 49% | -5% | 0% | -5
Cc1ccc(C(=O)N/N=C\c2ccc(OC(=O)c3cccs3)cc2)cn1 | -15 | -13% | 13% | -14% | -16% | -2

Compound activity: PubChem, National Center for Advancing Translational Sciences (NCATS)
